Only some compounds are listed: those with a hit (about 2.6% of all), similar ones and a draw of the others.
eIF4E-4G inh: inhibitors of eIF4E and eIF4G interaction in translation initiation | TR-FRET eIF4E-eIF4GI(517-606) binding, 2 h | inhibition, % at 21.7 µM | 220,000 compounds, 0.37% hits | AID 782;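 active means inhibition above about 30%, limit read from the data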;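 further: 0% = full FRET control wells and 100% = background wells lacking eIF4GI fragment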
Mcl1 Bid PPI: disrupts binding of human Mcl-1 to Bid peptide | inhibition, % at 21.7 µM | TR-FRET Mcl-1/Bid-Dy647 peptide binding, 1536-well | 220,000 compounds, 0.97% hits;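 active means compounds that cut the binding signal by more than half at the single screening dose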;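 further: His-tagged Mcl-1 with europium anti-His antibody binding Bid BH3 peptide; 0% = Mcl-1 plus peptide wells and 100% = peptide-only wells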
Target sequence (Q07820 whole entry, looked up): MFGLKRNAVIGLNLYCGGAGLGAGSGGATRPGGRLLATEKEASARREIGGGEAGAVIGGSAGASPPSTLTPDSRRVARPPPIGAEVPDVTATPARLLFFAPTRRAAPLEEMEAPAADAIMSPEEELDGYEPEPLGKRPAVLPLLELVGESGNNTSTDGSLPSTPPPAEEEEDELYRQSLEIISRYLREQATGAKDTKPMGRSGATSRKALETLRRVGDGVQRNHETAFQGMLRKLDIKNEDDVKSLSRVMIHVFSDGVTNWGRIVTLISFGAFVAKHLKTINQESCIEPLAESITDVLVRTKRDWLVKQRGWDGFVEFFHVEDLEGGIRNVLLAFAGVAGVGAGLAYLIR
MCL1 BIM primary: disrupts human MCL1 binding to BIM-BH3 peptide; inhibition, % at 10.9 µM; AID 2057; Q07820; GST-MCL1 / FITC-Bim-BH3 fluorescence polarization; 320,000 compounds, 0.68% hits;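 active means inhibition above the mean inhibition of all tested compounds plus 3 SD, set per campaign, cut at about 40% in these data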;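 further: 0% = DMSO wells and 100% = unlabeled Bim-BH3 peptide control; higher means more loss of mP so more displacement of Bim peptide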
Mcl1-Noxa inh: disrupts binding of human Mcl-1 to Noxa peptide; Q07820; TR-FRET Mcl-1/Noxa peptide binding, 2 h; 220,000 compounds, 1.5% hits; inhibition, % at 21.7 µM;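 active means compounds that cut the protein-peptide binding signal by more than 50% relative to plate controls in a single-dose test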;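 further: His-tagged Mcl-1 with rhodamine Noxa BH3 peptide and terbium anti-His antibody; 0% = Mcl-1 plus Noxa peptide wells and 100% = peptide-only wells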
14-3-3 Bad inh: disrupts binding of bovine 14-3-3 zeta to phospho-Bad peptide. AID 781. 220,000 compounds, 0.71% hits. TR-FRET 14-3-3zeta/Dy647-pBad peptide displacement, 1 h. P63103. inhibition, % at 21.7 µM;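 active means inhibition above about 70%, limit read from the data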;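 further: 0% = full 14-3-3 plus peptide FRET controls and 100% = background without 14-3-3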
Target sequence (P63103 whole entry, looked up): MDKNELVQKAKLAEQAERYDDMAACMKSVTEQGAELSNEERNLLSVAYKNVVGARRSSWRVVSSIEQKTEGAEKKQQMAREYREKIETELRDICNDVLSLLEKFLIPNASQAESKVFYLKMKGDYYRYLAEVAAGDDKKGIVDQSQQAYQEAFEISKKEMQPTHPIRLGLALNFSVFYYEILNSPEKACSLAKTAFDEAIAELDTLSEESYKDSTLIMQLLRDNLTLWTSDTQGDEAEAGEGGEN
Bim-Mcl-1: disrupts Bim peptide binding to human Mcl-1 | Bead-based flow cytometry, Bim peptide-Mcl-1 binding | inhibition, % at 10 µM | 190,000 compounds, 0.1% hits | AID 1009; in the data active means inhibition above about 40%;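 further: 0% = no compound tracer wells and 100% = peptide blocker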
Starred values were filed as active, the others as inactive; / = no result given; [ ] = remark or other dose.

SMILES	eIF4E-4G inh	Mcl1 Bid PPI	MCL1 BIM primary	Mcl1-Noxa inh	14-3-3 Bad inh	Bim-Mcl-1
CC(NC(=O)NC1CCCCC1)C(c1cccs1)N1CCN(c2ccccc2)CC1 (configuration not stated)	-4	92*	0	-7	15	0
Cc1c(C(=O)N2CCCc3ccccc32)oc2ccc(S(=O)(=O)N3CCOCC3)cc12	5	-46	2	-18	-12	-6
Cc1ccc(/C=C/C(O)=C2/C(=O)N(C)C3(C)CC2c2ccccc2O3)cc1 (configuration not stated)	97*	-2	-6	-5	-11	-2
O=c1[nH]c(CSc2ncccn2)nc2c1cnn2-c1ccccc1	2	-19	6	58*	-9	-7
Cc1ccc(C)c(S(=O)(=O)ON2C(=O)c3ccccc3C2=O)c1	18	-48	-8	60*	20	-15
Cc1ccc(NC(=O)C2CCN(S(=O)(=O)c3c(C)nn(C)c3C)CC2)c(Cl)c1	/	/	-3	/	/	/
O=C(COC(=O)CC(NC(=O)c1ccccc1Cl)c1ccccc1)Nc1cccc(F)c1 (configuration not stated)	4	72*	0	-3	-2	-4
CCOc1ccc(C(=O)NC(=S)Nc2ccccc2N2CCC(C)CC2)cc1[N+](=O)[O-]	0	-22	2	0	-2	-1
O=C(c1ccc(F)cc1Cl)N1CCN(S(=O)(=O)c2cccs2)CC1	/	/	-5	/	/	/
COc1cc(CNc2ccc(O)cc2)cc(Br)c1OCc1ccccc1F	3	95*	21	29	-3	-3
Cc1cc(NC(=O)CSc2nnc3c(C)cc4ccccc4n23)no1	4	-21	-4	2	-12	0
CC[C@H](C)/C=C(C)/C=C/C1=CC2=CC(=O)[C@]3(C)OC(=O)[C@@H](C(C)=O)[C@@H]3C2=CO1	4	-13	47*	4	0	1
Cc1cc(C)c2oc(C(=O)Nc3ccc(S(=O)(=O)Nc4nccs4)cc3)cc(=O)c2c1	-3	-152	10	83*	1	/
CC(=O)c1cccc(NC(=O)Nc2ccc(C(=O)N3CCCC3)cc2)c1	-12	-8	7	6	0	-5
O=C(COC(=O)CCNS(=O)(=O)c1ccccc1)NC(=O)c1ccccc1	/	/	-9	/	/	/
Cc1ccc(OCC(=O)NNC(=O)c2cccnc2)cc1	-2	-23	1	11	-7	2
O=C(Nc1cc(Cl)cc(Cl)c1)N1CCCC1	0	-15	-1	-26	-6	/
CN(Cc1cccc(F)c1)C(=O)c1ccc2c(=O)n3c(nc2c1)CCC3	/	/	0	/	/	/
COc1ccc2nc3ccccc3nc2c1N	-2	-86	11	55*	-6	/
CS(=O)(=O)Nc1ccc(-c2cn3c(n2)SCC3)cc1	/	/	-6	/	/	/
O=C(c1ccco1)N1CCN(Cc2ccccc2Br)CC1	/	/	2	/	/	/
CN(Cc1ccc(Cl)c(Cl)c1)C(=O)C1CSC2(C)CCC(=O)N12 (configuration not stated)	/	/	-1	/	/	/
CC[N+](C)(C)CC/C=C1/c2ccccc2Sc2ccc(Cl)cc21	86*	-9	8	3	-3	/
C=CCNC(=O)NC(=O)CN1C(=O)NC(c2ccccc2)(c2ccccc2)C1=O	/	/	-1	/	/	/
Cc1ccc(NC(=O)CN2C(=O)/C(=C3\SC(=S)N(C4CCS(=O)(=O)C4)C3=O)c3ccccc32)cc1 (configuration not stated)	1	100*	/	75*	93*[fluorescence artefact?]	0
SMILES	eIF4E-4G inh	Mcl1 Bid PPI	MCL1 BIM primary	Mcl1-Noxa inh	14-3-3 Bad inh	Bim-Mcl-1
COc1ccc(C2C(C#N)=C(C)NC3=C2S(=O)(=O)c2ccccc23)cc1 (configuration not stated)	0	-3	5	6	-4	48*
OC1CCN(Cc2cccc(Oc3ccccc3)c2)CC1	-3	-8	5	6	-12	-3
O=[N+]([O-])c1cc(Cl)cc(/C=N/NC(=S)Nc2ccc(S(=O)(=O)N3CCOCC3)cc2)c1O	1	67*	31	85*	38	/
Cc1cc(C(=O)N/N=C/c2cc(N=Nc3ccccc3)ccc2O)n[nH]1	-9	25	27	95*	41	0
COc1cccc(OC)c1OCCN(C)C	-3	-1	-5	-5	86*	-4
Cc1cc(SCC(=O)N/N=C/c2ccc(O)cc2O)nc2ccccc12	/	/	13	/	/	/
CCOC(=O)c1ccc(NC2c3ncccc3C(=O)N2Cc2ccc(F)cc2)cc1 (configuration not stated)	1	45	-10	6	86*	-1
Cc1ccc(C2NC(=O)NC(O)(C(F)(F)F)C2C(=O)c2ccccc2)o1 (configuration not stated)	1	-6	5	-14	-6	13
CNC(=O)/C(C#N)=C/c1ccc(-c2ccc(OC)cc2[N+](=O)[O-])o1	-28	66*	11	40	33	1
CC(C)N1C(=O)CC2(CC[N+](C)(CCOC(=O)C(c3ccccc3)c3ccccc3)CC2)C1=O (configuration not stated)	-1	-17	-18	33	77*[fluorescence artefact?]	-2
CC(=O)c1ccc(NC(=O)C(C)N2CCN(C/C=C/c3ccccc3)CC2)cc1 (configuration not stated)	5	-4	-8	10	-15	/
O=[N+]([O-])c1cc(Cl)cc(/C=N/Nc2nc3ccccc3s2)c1O	1	-15	9	67*	-10	-1
O=C1OCC/C1=C\OCCCO/C=C1\CCOC1=O	86*	-38	-7	-5	5	/
Clc1cccc(Cl)c1CNc1ccc(N2CCCC2)cc1	12	-71	17	67*	25	16
O/N=C1/CCCSc2ccccc21	-2	2	9	86*	0	-2
COc1ccc2nc(N=Nc3ccc(N(C)C)cc3)sc2c1	-9	-17	/	-2	0	3
COC(=O)Nc1ccc(NC(C)=O)cc1	-2	-16	5	-9	3	-1
CC(=O)N/C(=C/c1ccc([N+](=O)[O-])cc1)C(=O)O	1	-3	-13	20	-10	-4
CC(=O)C1=C(c2ccccc2)OC(N)=C(C#N)C1c1ccc(O)cc1 (configuration not stated)	51*[fluorescence artefact?]	-19	2	7	-15	-2
O=C1NC(CCc2ccccc2)C(=O)N1Cc1ccccc1Cl (configuration not stated)	4	95*	-5	-5	-3	17
CCNc1ccccc(C(=O)/C=C/c2ccc3c(c2)OCO3)c1=O	7	-29	35	70*	7	1
C=CCNC(=O)c1ccc(-n2cccc2)cc1	2	-65	3	-6	-2	0
CCCCn1c(NCc2cccs2)nc2ccccc21	-2	-9	2	51*	1	0
COc1ccc(CCNc2ncnc3cc(OC)c(OC)cc23)cc1OC	-2	-21	/	10	-3	0
COc1ccc(Cn2nnnc2C(c2ccccc2OC)N2CCC(C(N)=O)CC2)cc1 (configuration not stated)	7	-15	6	-13	2	0
O=C(NCc1ccco1)c1cc2c(s1)CSC2	14	-24	37	79*	-1	-1
O=C(Cc1cccs1)Nc1nc(-c2cccnc2)cs1	9	-63	19	72*	-1	/
CCOc1ccc(CCNC(=O)Cn2ncn3nc(-c4ccc(OC)cc4)cc3c2=O)cc1OCC	/	/	-9	/	/	/
O=C1CN(C(=O)CSc2nc(-c3ccc(Cl)cc3)cs2)c2ccccc2N1	-1	-6	-2	-15	0	0

Assay outcomes (PubChem BioAssay)
